Values joined by “and” are separate entries in the source; they are usually repeats but may differ in a detail not shown here. Equal values may be shown once. Results filed as inconclusive are left out. For some of these results: Entries with a potency or affinity are not part of this list. Active and inactive are the calls of the source. Unless noted, how the calls were made is not given here.
Legend:
[1] = Ebola virus entry assay, green fluorescence channel
[2] = Ebola virus entry assay, blue channel fluorescence
[3] = Ebola virus entry assay, ratio channel
[4] = Ebola virus entry assay, green channel fluorescence
[5] = molecular target: T1, Hexokinase-4 (Homo sapiens) + Glucokinase regulatory protein (Homo sapiens) (UniProt P35557+Q14397); experiment: qHTS assay for inhibitors of recombinant human GCK-GKRP interaction: Diaphorase-coupled assay (AID 743205; active means well fitted curve in the direction sought with a large enough effect; an effect the other way counts as inactive or inconclusive); details: G6PDH/diaphorase resorufin fluorescence; series mostly up to 57.5 µM
Procedure, shortened: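 GST-GCK (10 nM) with FLAG-GKRP (10 nM), 5 mM glucose and 0.4 mM ATP in pH 7.6 Hepes; compounds preincubated 20 min with substrate. G6PDH/diaphorase coupling converts resazurin to resorufin, read kinetically (ex 525/em 590 nm) for 30 min.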

[6] = molecular target: T1, Hexokinase-4 (Homo sapiens) + Glucokinase regulatory protein (Homo sapiens); experiment: qHTS assay for inhibitors of recombinant human GCK-GKRP interaction: ADP-Glo assay (AID 743206; active means well fitted curve in the direction sought with a large enough effect; an effect the other way counts as inactive or inconclusive;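 further: plate controls were DMSO plus enzyme for no effect and no enzyme for full effect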); details: ADP-Glo luminescence, 60 min, 0% = vehicle-only wells with enzyme present; series mostly up to 76.9 µM
Procedure, shortened: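 Pin-transferred compounds meet a 15 nM GST-GCK/15 nM FLAG-GKRP/2 uM S6P mix (dispense concentrations). ATP is then added to 0.4 mM final with 5 mM glucose, and the reaction runs 60 min at room temperature. ADP is quantified luminescently.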

[7] = molecular target: T1, Hexokinase-4 (Homo sapiens) + Glucokinase regulatory protein (Homo sapiens); experiment: qHTS assay for inhibitors of recombinant human GCK-GKRP interaction: HTRF assay (AID 743207; active means well fitted curve in the direction sought with a large enough effect; an effect the other way counts as inactive or inconclusive;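 further: 0% = DMSO with GCK present and -100% = DMSO wells lacking GCK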); details: recombinant GCK-GKRP HTRF binding, 60 min; series mostly up to 57.5 µM
Procedure, shortened: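 GST-GCK and FLAG-GKRP (5 nM each) were combined with 2 uM S6P in pH 7.1 Hepes/MgCl2/KCl/DTT buffer, then compound and anti-FLAG XL665/anti-GST K antibodies were added. After 60 min at room temperature, HTRF 665/615 nm emission was read.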

[8] = qHTS Assay for Identifying Gametocytocidal Compounds (AID 743244; active means well fitted curve in the direction sought with a large enough effect; an effect the other way counts as inactive or inconclusive; further: potency means the concentration at half of the fitted maximal effect;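 on max response: on the % scale 0 is the no-effect control and ±100 the full control effect; actives lower the fluorescent signal which means gametocytes are killed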); details: P. falciparum 3D7 stage III-V gametocytes, alamarBlue, 72 h; max response: stronger effect = lower value
Procedure, shortened: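 Viability read-out was resazurin reduction (alamarBlue, 24 h) measured at Ex 525/Em 598 nm. Beforehand, late-stage (III-V) 3D7 P. falciparum gametocytes at 20,000 cells/well were incubated with compound 72 h at 37C under 5% CO2.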

[9] = qHTS profiling of the MIPE4 collection as inhibitors of Plasmodium falciparum (3D7) proliferation (AID 743344);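 further: scaled between DMSO vehicle wells and 0.29 µM artemisinin as full inhibition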; details: P. falciparum 3D7 in erythrocytes, SYBR Green DNA fluorescence, 72 h; at 28.5 µM (top of the series) unless noted
Procedure, shortened: (§1)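 Parasite DNA was quantified by SYBR Green I fluorescence (ex 485, em 535 nm) after overnight lysis in saponin/Triton buffer at room temperature. Cultures at 0.3% parasitemia and 2.5% hematocrit were first exposed to compound for 72 h at 37 C; signals were normalised to artemisinin (0.29 uM) and vehicle wells.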

[10] = qHTS profiling of the MIPE4 collection as inhibitors of Plasmodium falciparum (DD2) proliferation (AID 743345); details: P. falciparum Dd2 in erythrocytes, SYBR Green DNA, 72 h; at 28.5 µM (top of the series) unless noted
Procedure, shortened: as §1

[11] = qHTS profiling of the MIPE4 collection as inhibitors of Plasmodium falciparum (HB3) proliferation (AID 743347);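 further: plate controls were DMSO vehicle wells for no effect and artemisinin wells for full effect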; details: P. falciparum HB3 in erythrocytes, SYBR Green DNA, 72 h; at 28.5 µM (top of the series) unless noted
Procedure, shortened: as §1

[12] = qHTS assay for cell viability of HEK293 cells (AID 743288; active means well fitted curve in the direction sought with a large enough effect; an effect the other way counts as inactive or inconclusive; further: on the % scale 0 is the no-effect control and ±100 the full control effect; nearly all actives have a fitted effect of over 50% in size); details: ATP luminescence (CellTiter-Glo), 18 h; max response: stronger effect = lower value
Procedure, shortened: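 After 18 h compound exposure at 37 C, parental HEK293 cells (2,000/well) are lysed with CellTiter-Glo and luminescence is read following 30 min at room temperature.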

[13] = qHTS assay for cell viability of the p53RE-bla HCT-116 cell line (AID 743292; active means well fitted curve in the direction sought with a large enough effect; an effect the other way counts as inactive or inconclusive; further: on the % scale 0 is the no-effect control and ±100 the full control effect; nearly all actives have a fitted effect of over 55% in size); details: p53RE-bla HCT-116 viability, ATP luminescence, 16 h; series mostly up to 95 µM
Procedure, shortened: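 Luminescent ATP quantitation (CellTiter-Glo) served as the viability read-out; reagent was added after 16 h compound exposure at 37 C and read after 30 min at room temperature. Cells: p53RE-bla HCT-116, 4,000 per well.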

[14] = qHTS profiling for inhibitors of Plasmodium falciparum (3D7) proliferation (AID 743322);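 further: infected erythrocytes exposed to compound for 72 h before lysis; 100% = DMSO vehicle wells and 0% = 0.29 µM artemisinin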; details: P. falciparum 3D7 proliferation; at 28.7 µM (top of the series)
Procedure, shortened: as §1

[15] = qHTS profiling for inhibitors of Plasmodium falciparum (DD2) proliferation (AID 743323); details: lower = more inhibition; at 28.7 µM (top of the series)
Procedure, shortened: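 1536-well qHTS; infected RBCs 0.3% parasitemia/2.5% Hct final; cpd 72 h 37 C 5% CO2; lysis buffer + SYBR Green I, o/n RT dark; FI 485/535; norm. to 0.29 uM artemisinin and DMSO, plate-stack corrected.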

[16] = qHTS profiling for inhibitors of Plasmodium falciparum (HB3) proliferation (AID 743324; active means well fitted curve in the direction sought with a large enough effect; an effect the other way counts as inactive or inconclusive;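 further: 100% = DMSO vehicle wells and 0% = artemisinin-treated control wells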); details: Plasmodium falciparum HB3 blood-stage proliferation; at 28.7 µM (top of the series)
Procedure, shortened: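 SYBR Green fluorescence (485 ex/535 em) of lysed cultures, incubated overnight at room temperature in the dark, quantifies parasite DNA. Infected erythrocytes at 0.3% parasitemia and 2.5% hematocrit were exposed 72 h; values normalized to DMSO and 0.29 uM artemisinin controls.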
Wherever efficacy is given: 0% is about no effect.

T1 sequence (P35557 whole entry, looked up): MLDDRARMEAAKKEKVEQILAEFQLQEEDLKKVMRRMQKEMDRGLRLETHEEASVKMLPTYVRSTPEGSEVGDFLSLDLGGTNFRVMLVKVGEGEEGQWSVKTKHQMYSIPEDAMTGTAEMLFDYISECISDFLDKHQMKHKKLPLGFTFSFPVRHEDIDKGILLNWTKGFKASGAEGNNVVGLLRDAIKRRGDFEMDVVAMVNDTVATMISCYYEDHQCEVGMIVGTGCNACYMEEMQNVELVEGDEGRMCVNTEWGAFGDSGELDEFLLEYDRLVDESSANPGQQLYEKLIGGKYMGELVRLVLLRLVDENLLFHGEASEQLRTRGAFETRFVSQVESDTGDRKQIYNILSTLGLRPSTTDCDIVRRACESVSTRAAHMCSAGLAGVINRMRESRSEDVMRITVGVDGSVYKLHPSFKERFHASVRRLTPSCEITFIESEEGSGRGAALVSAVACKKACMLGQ
T1 sequence (Q14397 whole entry, looked up): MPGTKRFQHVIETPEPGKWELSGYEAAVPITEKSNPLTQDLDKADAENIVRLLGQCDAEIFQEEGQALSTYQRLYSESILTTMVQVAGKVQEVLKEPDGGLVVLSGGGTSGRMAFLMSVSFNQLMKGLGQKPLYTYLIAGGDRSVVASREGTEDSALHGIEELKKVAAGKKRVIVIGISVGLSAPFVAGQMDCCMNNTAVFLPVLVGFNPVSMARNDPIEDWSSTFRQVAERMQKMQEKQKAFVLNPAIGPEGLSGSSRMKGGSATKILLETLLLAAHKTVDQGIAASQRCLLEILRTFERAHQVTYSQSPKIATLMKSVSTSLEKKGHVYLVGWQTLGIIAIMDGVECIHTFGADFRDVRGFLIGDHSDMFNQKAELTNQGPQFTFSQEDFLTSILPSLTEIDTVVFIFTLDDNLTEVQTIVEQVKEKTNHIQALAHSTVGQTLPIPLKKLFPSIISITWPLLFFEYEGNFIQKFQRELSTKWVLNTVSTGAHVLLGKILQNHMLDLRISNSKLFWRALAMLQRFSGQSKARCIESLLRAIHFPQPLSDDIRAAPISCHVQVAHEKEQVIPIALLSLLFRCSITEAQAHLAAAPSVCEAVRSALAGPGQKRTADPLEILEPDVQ

NC(=O)N/N=C/c1ccc([N+](=O)[O-])o1
inactive: efficacy [1] 31.4% | outcome [2] | outcome [3] | outcome [4]

CCCc1nc2c(C)cc(-c3nc4ccccc4n3C)cc2n1Cc1ccc(-c2ccccc2C(=O)O)cc1
inactive: efficacy [1] 21.4% | outcome [2] | outcome [3] | outcome [4]

COc1cccc2c1C(=O)c1c(O)c3c(c(O)c1C2=O)C[C@@](O)(C(=O)CO)C[C@@H]3O[C@H]1C[C@H](N)[C@H](O)[C@H](C)O1
active: AC50 [2] 15.8 µM | AC50 [3] 14.1 µM
inactive: efficacy [1] 89.6%

NC(=Nc1ccccc1)Nc1ccccc1
inactive: efficacy [1] -28.5% | outcome [3]
active: AC50 [2] 3.16 µM

CCCCC(CC)CN=C(N)NC(N)=NCCCCCCN=C(N)NC(N)=NCC(CC)CCCC (centres undefined)
inactive: efficacy [1] -201% | outcome [3]
active: AC50 [2] 11.2 µM

CC(C)=CCOc1c2occc2cc2ccc(=O)oc12
inactive: outcome [5] | outcome [6] | outcome [7] | max response [8] -4.41% and 18.6% | efficacy [1] 19.5% | outcome [3] | outcome [4]
active: AC50 [2] 25.1 µM

c1ccc(C2CC2)c(OCC2=NCCN2)c1
inactive: outcome [5] | outcome [6] | outcome [7] | max response [8] -3.84% and 23.7% | efficacy [1] 46.8% | outcome [3] | outcome [4]
active: AC50 [2] 39.8 µM

CC1(CN2CCC(n3c(=O)[nH]c4ccccc43)CC2)OCc2ccccc2-n2cccc21 (centres undefined)
inactive: efficacy [1] 64.1%
active: AC50 [2] 20 µM | AC50 [3] 15.8 µM

Cc1cc(OCCOCC[N+](C)(C)Cc2ccccc2)ccc1C(C)(C)CC(C)(C)C
inactive: efficacy [1] -204%
active: AC50 [2] 8.91 µM | AC50 [3] 3.98 µM

CCn1cc(C(=O)O)c(=O)c2ccc(C)nc21
inactive: efficacy [1] 67.7% | outcome [2] | outcome [3]

COc1cc(Nc2c(C#N)cnc3cc(OCCCN4CCN(C)CC4)c(OC)cc23)c(Cl)cc1Cl
inactive: efficacy [1] 56%
active: AC50 [2] 2.82 µM | AC50 [3] 1.41 µM

NN=C(N)N
inactive: outcome [5] | outcome [6] | outcome [7] | max response [8] 9.75% and 23.5% | efficacy [1] -37.7% | outcome [2] | outcome [3] | outcome [4]

Cc1ccc(S(=O)(=O)N[C@@H](CCCCN)C(=O)CCl)cc1
inactive: outcome [5] | outcome [6] | outcome [7] | efficacy [1] 32.6% | outcome [3] | outcome [4]
active: AC50 [2] 14.1 µM

CN1CC(=O)N/C1=N/C(=O)Nc1cccc(Cl)c1
inactive: efficacy [1] -15.3% | outcome [2] | outcome [3] | outcome [4]

CCN1/C(=C/C=C/c2sc3ccccc3[n+]2CC)Sc2ccccc21
inactive: efficacy [1] 26.7% | outcome [2] | outcome [3] | outcome [4]

C[C@@H]1CC(=O)NN=C1c1ccc(NN=C(C#N)C#N)cc1
inactive: efficacy [1] -24% and 20% | outcome [2] | outcome [3] | outcome [4]

Cc1nc(N)nc(N)c1-c1ccc(Cl)c(Cl)c1
active: AC50 [2] 12.6 µM | AC50 [3] 28.2 µM
inactive: efficacy [1] -23% | outcome [4]

CC(=O)[C@H]1CC[C@H]2[C@@H]3CC[C@H]4C[C@](C)(O)CC[C@]4(C)[C@H]3CC[C@]12C
inactive: outcome [5] | outcome [6] | outcome [7] | max response [8] -7.05% and 9.26% | efficacy [1] 28.4% | outcome [2] | outcome [3] | outcome [4]

CC(C)NCC(O)c1ccccc1Cl (centres undefined)
inactive: efficacy [1] 16.7% | outcome [2] | outcome [3] | outcome [4]

Cc1cccc(C)c1NC1=NCCCS1
inactive: outcome [5] | outcome [6] | outcome [7] | max response [8] 0.533% and 4.4% | efficacy [1] -17.5% | outcome [2] | outcome [3] | outcome [4]

COc1ccc2c(c1OC)CN1CCc3cc4c(cc3C1C2)OCO4 (centres undefined)
12.7%: parasite growth, % of DMSO control [9]
7.61%: growth, % of control [11]
inactive: max response [8] 4.63% | efficacy [1] -21% | outcome [2] | outcome [3] | outcome [4]
24.6%: parasite growth remaining, % of DMSO control (lower = more inhibition) [10]

C=CCN1CC[C@]23c4c5ccc(O)c4O[C@H]2C(=O)CC[C@@]3(O)[C@H]1C5
inactive: max response [8] 6.99% and 10.2% | efficacy [1] 15.7% | outcome [2] | outcome [3] | outcome [4]

O=C(O)c1ccc2[nH]cc(CCCCN3CC=C(c4ccccc4)CC3)c2c1
inactive: max response [8] -6.11% | efficacy [1] 28% | outcome [2] | outcome [3] | outcome [4]

CCOP(=S)(OCC)Oc1cc(C)nc(C(C)C)n1
inactive: max response [8] 18.9% | max response [12] 0.702% and -4.39% | Potency [13] | efficacy [1] 13.4% | outcome [2] | outcome [3] | outcome [4]

O=[N+]([O-])c1cc([As](=O)(O)O)ccc1O
inactive: efficacy [1] -13% | outcome [2] | outcome [3] | outcome [4]
active: Potency [8] 3.98 µM

C[C@]12CCC(=O)C(O)=C1CC[C@@H]1[C@@H]2CC[C@]2(C)C(=O)CC[C@@H]12
71.8%: activity, percent of control [15]
inactive: outcome [5] | outcome [6] | outcome [7] | max response [8] 8.31% and 12.3% | max response [12] -3.27% | Potency [13] | efficacy [1] -14% | outcome [2] | outcome [3] | outcome [4]
108%: remaining proliferation (% of control), lower = more inhibition [16]
90.5%: remaining parasite growth % (stronger effect = lower value) [14]

Reference: PubChem BioAssay (NCATS)
